Among all 5,500 compounds or so, about 2,000 (36%) were called active. Inconclusive results (about 18%) are left out. Cut-off read from the data, not from the text of the source: active = normalized growth mostly below about 0.91 (no sharp cut-off); inconclusive = no clear call, values can overlap the other calls; inactive = mostly above about 0.92. The list shows a part of the results.
Assay: chemical genetic growth profiling, strain panel (AID 1159580);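 note: tested at 20 µM; growth read once vehicle control cultures reached saturation at 30 °C; 1 = growth at the plate median or of vehicle wells; lower values mean less growth of the strain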
Conditions: growth OD

Measured: normalized growth

CN(C)CC/C=C1/c2ccccc2COc2ccccc21
inactive: S. cerevisiae deletion strains, locus YKL068W, hits give low values 1.02 | S. cerevisiae deletion strains, locus YKL085W, strain MDH1 (second series), hits give low values 1 | S. cerevisiae deletion strains, locus YKL085W, strain MDH1, hits give low values 1 | S. cerevisiae deletion strains, locus YKL160W, strain elf1, hits give low values 1.01 | S. cerevisiae deletion strains, locus YKL190W, strain CNB1, hits give low values 1.02 | S. cerevisiae deletion strains, locus YKR001C, strain vps1, hits give low values 1 | S. cerevisiae deletion strains, locus YKR026C, strain gcn3, hits give low values 1.03 | S. cerevisiae deletion strains, locus YKR091W, strain srl3, hits give low values 1.02 | S. cerevisiae deletion strains, locus YLL001W, strain dnm1, hits give low values 1.01 | S. cerevisiae deletion strains, locus YLL026W, hits give low values 1.02 | S. cerevisiae deletion strains, locus YLL041C, strain sdh2, hits give low values 1.03 | S. cerevisiae deletion strains, locus YLR027C, strain aat2, hits give low values 1.02 | S. cerevisiae deletion strains, locus YLR039C, strain RIC1, hits give low values 1.15 | S. cerevisiae deletion strains, locus YLR058C, strain SHM2, hits give low values 1.01 | S. cerevisiae deletion strains, locus YLR102C, strain apc9, hits give low values 1.01 | S. cerevisiae deletion strains, locus YLR113W, strain HOG1, hits give low values 1.09 | S. cerevisiae deletion strains, locus YLR221C, strain rsa3, hits give low values 1.01 | S. cerevisiae deletion strains, locus YLR258W, strain gsy2, hits give low values 1.02 | S. cerevisiae deletion strains, locus YLR262C, strain YPT6 (second series), hits give low values 1.09 | S. cerevisiae deletion strains, locus YLR262C, strain YPT6, hits give low values 1.14 | S. cerevisiae deletion strains, locus YLR268W, strain sec22, hits give low values 1.02 | S. cerevisiae deletion strains, locus YLR320W, strain mms22, hits give low values 1.01 | S. cerevisiae deletion strains, locus YLR330W, strain CHS5, hits give low values 1.01 | S. cerevisiae deletion strains, locus YLR342W, strain FKS1 (second series), hits give low values 1 | S. cerevisiae deletion strains, locus YLR342W, strain FKS1, hits give low values 1.01 | S. cerevisiae deletion strains, locus YLR357W, strain rsc2, hits give low values 1.02 | S. cerevisiae deletion strains, locus YLR370C, strain arc18, hits give low values 1.02 | S. cerevisiae deletion strains, locus YLR371W, strain rom2, hits give low values 1.01 | S. cerevisiae deletion strains, locus YLR384C, strain iki3, hits give low values 1.03 | S. cerevisiae deletion strains, locus YLR418C, strain cdc73, hits give low values 0.996 | S. cerevisiae deletion strains, locus YML016C, strain PPZ1, hits give low values 1 | S. cerevisiae deletion strains, locus YML032C, strain rad52, hits give low values 1.02 | S. cerevisiae deletion strains, locus YML120C, strain ndi1, hits give low values 1.04 | S. cerevisiae deletion strains, locus YML124C, strain tub3, hits give low values 1.02 | S. cerevisiae deletion strains, locus YMR058W, strain fet3, hits give low values 1.01 | S. cerevisiae deletion strains, locus YMR078C, strain ctf18, hits give low values 1.03 | S. cerevisiae deletion strains, locus YMR125W, strain sto1, hits give low values 1.02 | S. cerevisiae deletion strains, locus YMR129W, hits give low values 1.02 | S. cerevisiae deletion strains, locus YMR205C, strain PFK2, hits give low values 1.04 | S. cerevisiae deletion strains, locus YMR223W, strain ubp8, hits give low values 1.03 | S. cerevisiae deletion strains, locus YMR231W, strain pep5, hits give low values 1.03 | S. cerevisiae deletion strains, locus YMR263W, strain SAP30, hits give low values 1 | S. cerevisiae deletion strains, locus YMR307W, strain GAS1, hits give low values 1.05 | S. cerevisiae deletion strains, locus YNL067W, strain RPL9B, hits give low values 1.01 | S. cerevisiae deletion strains, locus YNL071W, strain lat1, hits give low values 1.02 | S. cerevisiae deletion strains, locus YNL128W, strain TEP1, hits give low values 1.01 | S. cerevisiae deletion strains, locus YNL153C, strain GIM3, hits give low values 0.997 | S. cerevisiae deletion strains, locus YNL183C, strain NPR1, hits give low values 0.989 | S. cerevisiae deletion strains, locus YNL209W, strain ssb2, hits give low values 0.985 | S. cerevisiae deletion strains, locus YNL233W, strain BNI4, hits give low values 1.01 | S. cerevisiae deletion strains, locus YNL248C, strain rpa49, hits give low values 1.01 | S. cerevisiae deletion strains, locus YNL250W, strain rad50, hits give low values 1.04 | S. cerevisiae deletion strains, locus YNL271C, strain bni1, hits give low values 1.01 | S. cerevisiae deletion strains, locus YNL298W, strain CLA4, hits give low values 1.02 | S. cerevisiae deletion strains, locus YNL307C, strain MCK1, hits give low values 1.03 | S. cerevisiae deletion strains, locus YNL322C, strain KRE1 (second series), hits give low values 1.02 | S. cerevisiae deletion strains, locus YNL322C, strain KRE1, hits give low values 1.02 | S. cerevisiae deletion strains, locus YNR049C, strain mso1, hits give low values 1.02 | S. cerevisiae deletion strains, locus YNR052C, strain pop2, hits give low values 1.02 | S. cerevisiae deletion strains, locus YOL006C, strain TOP1, hits give low values 0.974 | S. cerevisiae deletion strains, locus YOL012C, strain htz1 1.18 | S. cerevisiae deletion strains, locus YOL147C, strain pex11, hits give low values 1.01 | S. cerevisiae deletion strains, locus YOR001W, strain rrp6, hits give low values 1.02 | S. cerevisiae deletion strains, locus YOR061W, strain CKA2, hits give low values 1 | S. cerevisiae deletion strains, locus YOR069W, strain VPS5, hits give low values 1.01 | S. cerevisiae deletion strains, locus YOR070C, strain gyp1, hits give low values 1.02 | S. cerevisiae deletion strains, locus YOR080W, strain dia2, hits give low values 1.03 | S. cerevisiae deletion strains, locus YOR083W, strain WHI5, hits give low values 0.99 | S. cerevisiae deletion strains, locus YOR106W, strain vam3, hits give low values 1.02 | S. cerevisiae deletion strains, locus YOR136W, strain idh2, hits give low values 1.03 | S. cerevisiae deletion strains, locus YOR144C, strain elg1, hits give low values 1.01 | S. cerevisiae deletion strains, locus YOR184W, strain ser1, hits give low values 1.05 | S. cerevisiae deletion strains, locus YOR231W, strain MKK1, hits give low values 1.07 | S. cerevisiae deletion strains, locus YOR265W, strain rbl2, hits give low values 1.03 | S. cerevisiae deletion strains, locus YOR270C, strain vph1, hits give low values 1.02 | S. cerevisiae deletion strains, locus YOR290C, strain snf2, hits give low values 1.01 | S. cerevisiae deletion strains, locus YOR316C, strain cot1, hits give low values 1.01 | S. cerevisiae deletion strains, locus YPL051W, strain arl3, hits give low values 1.01 | S. cerevisiae deletion strains, locus YPL055C, strain LGE1, hits give low values 0.981 | S. cerevisiae deletion strains, locus YPL078C, strain atp4, hits give low values 1.02 | S. cerevisiae deletion strains, locus YPL106C, strain sse1, hits give low values 1.02 | S. cerevisiae deletion strains, locus YPL240C, strain hsp82, hits give low values 1.02 | S. cerevisiae deletion strains, locus YPL241C, strain CIN2, hits give low values 1.01 | S. cerevisiae deletion strains, locus YPL256C, strain CLN2, hits give low values 1.04 | S. cerevisiae deletion strains, locus YPR119W, strain clb2, hits give low values 1.01 | S. cerevisiae deletion strains, locus YPR141C, strain kar3, hits give low values 1.01 | S. cerevisiae deletion strains, locus YPR163C, strain tif3, hits give low values 1.01 | S. cerevisiae deletion strains, locus YPR167C, strain met16, hits give low values 1.02 | S. cerevisiae deletion strains, strain wtn01, hits give low values 1.03 | S. cerevisiae strains, strain wild type, hits give low values 1.01

— PubChem BioAssay AID1159580 (chemical genetic matrix, 2015)
